# Results published in PubChem BioAssay (Tox21).
# Results filed as inconclusive are left out. Activity calls are given as the source filed them. Calls follow the shape of the dose curve; as a rule, active = well fitted activation curve with a large enough effect in the repeat runs; inconclusive = weak or mixed curves; inactive = flat fitted curve, though single readings scatter.
# Assay: Caspase-3/7 induction in HepG2 cells by small molecules, qHTS assay (AID 1346978); also: nearly all actives have a fitted effect of over 15% in size
# Settings: HepG2 caspase-3/7 activation, Caspase-Glo luminescence, 17 h; series mostly up to 92.4 µM
# Source text: National Center for Advancing Translational Sciences [NCATS] NIH Chemical Genomics Center [NCGC] U.S. Environmental Protection Agency [EPA] National Institutes of Environmental Health Sciences [NIEHS] National Toxicology Program [NTP] Assay overview: Apoptosis is a process of programmed cell death and plays a central role in the development of multicellular organisms. It is a highly regulated process and induces cell death by activating caspases, which are the members of cysteine aspartic acid-specific protease (caspase) family. Caspases involved in apoptosis are classified by their mechanism of action as initiator caspases (caspase-2, -8, -9 and -10) and executioner caspases (caspase-3, -6, and -7). Inhibition of apoptosis results in number of cancers, autoimmune diseases, inflammatory diseases and viral infection. To identify small molecule compounds that induce apoptosis, a homogeneous, luminescent Caspase-Glo 3/7 assay was used. Wild type HepG2 cells were used to screen Tox21 libraries for identifying caspase-3/7 activity inducers.
# Assay Protocol Summary: HepG2 cells were dispensed at 2,000 per well in 5uL of culture medium into white solid bottom 1536-well plates (Corning Life Sciences, Corning, NY) using a Multidrop Combi (Thermo Scientific, Waltham, MA) dispenser. The assay plates were incubated at 37 C and 5% CO2 for 5hr, and then 23nL of compounds dissolved in DMSO and positive control were transferred using a Pintool station (Wako, San Diego, CA). The assay plates were incubated at 37C and 5% CO2 for 17hr. For caspase-3/7 activity read, 4uL of Caspase-Glo 3/7 reagent (Promega Corporation, Madison, WI) was added to each well of the assay plates using Flying Reagent Dispenser (FRD, Aurora Discovery, San Diego, CA) and incubated the assay plates at room temperature for 30min. The luminescence signal was quantified using a ViewLux plate reader (Perkin Elmer, Shelton, CT).
row,Structure (SMILES),outcome
1,Cc1cc(O)c2c(c1)C(=O)c1cccc(O)c1C2=O,inactive
2,OC[C@@H](O)[C@H](O)[C@@H](O)[C@@H](O)CO,inactive
3,OC(CCN1CCCCC1)(c1ccccc1)c1ccccc1,inactive
4,c1ccccc1,inactive
5,CC(=O)OCCCc1ccccc1,inactive
6,CCC(C)N (stereo not given),inactive
7,O=C(COCCOCCOCC(=O)Nc1c(I)cc(I)c(C(=O)O)c1I)Nc1c(I)cc(I)c(C(=O)O)c1I,inactive
8,Cc1ccc(C(=O)C(=O)O)cc1C,inactive
9,CC1(N)CCC(C(C)(C)N)CC1 (stereo not given),inactive
10,CO/N=C(/C(=O)N[C@@H]1C(=O)N2C(C(=O)O)=C(Cn3nnc(C)n3)CS[C@H]12)c1csc(N)n1,inactive
11,CCCCCN(CCCOC)C(=O)C(CCC(=O)O)NC(=O)c1ccc(Cl)c(Cl)c1 (stereo not given),inactive
12,O=C(O)c1c(Cl)ccc(Cl)c1Cl,inactive
13,CCC(O)C(C)(C)C (stereo not given),inactive
14,Cc1ccc2c(c1)c1c3n2CCNC3CCC1 (stereo not given),inactive
15,Nc1ccc(C(=O)OCC(O)CO)cc1 (stereo not given),inactive
16,COC(/C=C(\C)CCC=C(C)C)OC,inactive
17,O=CN1CCOCC1,inactive
18,CC1=NN(c2ccc(S(=O)(=O)O)cc2)C(=O)C1N=Nc1ccccc1 (stereo not given),inactive
19,COc1ccc(N=Nc2cc(C)c(N=Nc3ccc(S(=O)(=O)O)cc3)cc2OC)cc1,inactive
20,CCOC(=O)CC#N,inactive

row,Structure (SMILES),outcome
1,CC(CC(=O)O)CC(C)(C)C (stereo not given),inactive
2,CCC(C)(CCC(C)C)C(=O)[O-].CCC(C)(CCC(C)C)C(=O)[O-].[Zn+2] (stereo not given),inactive
3,O=C1OC(=O)c2cc(Oc3ccc4c(c3)C(=O)OC4=O)ccc21,inactive
4,CC(C)CCCCCCOC(=O)C1CCCCC1C(=O)OCCCCCCC(C)C (stereo not given),inactive
5,CCCCCCCCC(=O)OCC,inactive
6,CC(=O)/C=C/c1ccco1,inactive
7,CCOC(=O)C(C)(C)C,inactive
8,CC(C)(CO)[C@@H](O)C(=O)NCCCO,inactive
9,NC(=O)NC(=O)Cc1ccccc1,inactive
10,Nc1ccc(S(=O)(=O)Nc2ccccn2)cc1,inactive
11,Nc1cc(S(=O)(=O)O)ccc1S(=O)(=O)O,inactive
12,COCC(=O)Nc1c(I)c(C(=O)NCC(O)CO)c(I)c(C(=O)N(C)CC(O)CO)c1I (stereo not given),inactive
13,C=C[C@@H](C)CCC=C(C)C,inactive
14,CC(C)(c1ccc(Oc2ccc3c(c2)C(=O)OC3=O)cc1)c1ccc(Oc2ccc3c(c2)C(=O)OC3=O)cc1,inactive
15,CCCCCCCCCCCCOC(C)=O,inactive
16,C1=CCC(c2ccccc2)CC1 (stereo not given),inactive
17,Nc1ccc(S(=O)(=O)NC(=O)c2ccccc2)cc1,inactive
18,CC(C)COC(=O)CCCCC(=O)OCC(C)C,inactive
19,COc1ccc(/C=N/NC(=O)c2ccncc2)cc1OC,inactive
20,CCCCCCCCCCC,inactive
